The panel holds about 79,000 compounds, 15% with a hit somewhere; the sample as a whole holds those more often. Values without a mark were called inactive. Active and inactive are the calls of the source. No stated cut-off is given here; in the data, active means growth inhibition above about 70%; inactive means the rest.

Among the data in PubChem BioAssay (NCI) are growth inhibition values, retold here.

Test [1] in a line: NCI Yeast Anticancer Drug Screen. Data for the rad50 strain (AID 155).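 Further: 0% = growth of vehicle-only cultures of the same strain.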 The note with it: S. cerevisiae rad50 strain growth inhibition, stronger effect = higher value. The method in brief:
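Compounds were tested on a yeast strain with an engineered DNA damage repair alteration; the reported value is growth inhibition normalised to vehicle treatment.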

Test [2] is described as follows: NCI Yeast Anticancer Drug Screen. Data for the mec2-1 strain (AID 157). The note with it: S. cerevisiae mec2-1 strain, stronger effect = higher value. Put shortly:
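Mutant yeast (mec2-1) grown with compound; growth inhibition relative to vehicle control reported.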

The nature of test [3]: NCI Yeast Anticancer Drug Screen. Data for the sgs1 mgt1 strain (AID 161).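 Further: 0% = growth of cultures given vehicle only.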 The note with it: S. cerevisiae sgs1 mgt1 strain, stronger effect = higher value. Put shortly: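 Percent growth inhibition was derived by comparing compound-exposed mutant yeast with vehicle-exposed cultures. The strain carries alterations in DNA damage repair.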
A short description of test [4]: NCI Yeast Anticancer Drug Screen. Data for the cln2 rad14 strain (AID 165).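 Further: 0% = growth equal to vehicle treated cultures.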 The note with it: S. cerevisiae cln2 rad14 strain, stronger effect = higher value. The method in brief:
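Readout is yeast growth inhibition versus vehicle-treated controls, using a strain with cln2 and rad14 alterations exposed to compound.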

Test [5] in a line: NCI Yeast Anticancer Drug Screen. Data for the bub3 strain (AID 167). The note with it: S. cerevisiae bub3 mutant strain, stronger effect = higher value. Put shortly:
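Growth of a checkpoint-deficient yeast mutant is measured after compound exposure. Values represent inhibition relative to vehicle.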

Test [6] can be described thus: NCI Yeast Anticancer Drug Screen. Data for the mlh1 rad18 strain (AID 175). The note with it: S. cerevisiae mlh1 rad18 strain growth inhibition, stronger effect = higher value. Put shortly: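 Genetically defined yeast (DNA repair-deficient) exposed to compounds; growth inhibition determined relative to vehicle.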
The mark [7] stands for this setting: at 5.0 µM (retest, dose inferred, filed as 0.5).
Where [8] appears, read: at 50.0 µM (retest, dose inferred, filed as 5.0).

Take `c1ccc2c(c1)[nH]c1c[n+]3c(c[n+]12)[nH]c1ccccc13`: the growth inhibition in test [1] (setting [7]) is 7%; in test [1] (setting [8]), 53%; in test [1] (at 50.0 µM), 71.6% (active); in test [2] (setting [7]), 8%; in test [2] (setting [8]), 47%; in test [2] (at 50.0 µM), 5.45%. Further, the growth inhibition in test [3] (setting [7]) was 10%; in test [3] (setting [8]), 67%; in test [3] (at 50.0 µM) it was 58.9%; in test [4] (setting [7]) it was -7%; in test [4] (setting [8]), 29%; in test [4] (at 50.0 µM) it was 45.2%. The growth inhibition in test [5] (setting [7]) is -8%; in test [5] (setting [8]), 50%; in test [5] (at 50.0 µM) it was 6%; in test [6] (setting [7]) it was 4%; in test [6] (setting [8]) it was 84% (active); in test [6] (at 50.0 µM) it was 80% (active).

Turning to `O=c1oc2c/c(=C\c3ccccc3)c(=O)c3cccc1c3-2`, the growth inhibition in test [1] (setting [7]) was -6%; in test [1] (setting [8]) it was 97% (active); in test [1] (at 50.0 µM) it was 84.4% (active); in test [2] (setting [7]) it was -2%; in test [2] (setting [8]), 95% (active); in test [2] (at 50.0 µM), 88.7% (active). Also, the growth inhibition was 12% in test [3] (setting [7]); 97% (active) in test [3] (setting [8]); 81.2% (active) in test [3] (at 50.0 µM); -7% in test [4] (setting [7]); 96% (active) in test [4] (setting [8]); 87.2% (active) in test [4] (at 50.0 µM). In addition, the growth inhibition in test [5] (setting [7]) was -7%; in test [5] (setting [8]), 96% (active); in test [5] (at 50.0 µM), 86.7% (active); in test [6] (setting [7]), 28%; in test [6] (setting [8]), 96% (active); in test [6] (at 50.0 µM), 78.7% (active).

For `CCOCCNCc1ccc(Cl)c(Cl)c1`, the growth inhibition in test [1] (setting [7]) was -145%; in test [1] (setting [8]) it was -89%; in test [1] (at 50.0 µM) it was 4.05%; in test [2] (setting [7]) it was -47%; in test [2] (setting [8]) it was -51%; in test [2] (at 50.0 µM), 0.1%. The growth inhibition in test [3] (setting [7]) is -60%; in test [3] (setting [8]) it was -90%; in test [3] (at 50.0 µM), 2.7%; in test [4] (setting [7]), -51%; in test [4] (setting [8]) it was -53%; in test [4] (at 50.0 µM), 21.1%. The growth inhibition in test [5] (setting [7]) was -67%; in test [5] (setting [8]), -50%; in test [5] (at 50.0 µM) it was -5.85%; in test [6] (setting [7]) it was -144%; in test [6] (setting [8]), -85%; in test [6] (at 50.0 µM) it was -7.9%.

For `O=C(O)CSc1nnc2c3ccccc3c3ccccc3c2n1`, the growth inhibition in test [1] (setting [7]) is -14%; in test [1] (setting [8]), 70% (active); in test [1] (at 50.0 µM), 48%; in test [2] (setting [7]), 6%; in test [2] (setting [8]), 46%; in test [2] (at 50.0 µM), 30.1%. The growth inhibition in test [3] (setting [7]) is -2%; in test [3] (setting [8]), 55%; in test [3] (at 50.0 µM), 7.8%; in test [4] (setting [7]), -33%; in test [4] (setting [8]), 65%; in test [4] (at 50.0 µM), 47.7%. Further, the growth inhibition in test [5] (setting [7]) was 17%; in test [5] (setting [8]), 53%; in test [5] (at 50.0 µM), 54.9%; in test [6] (setting [7]), 9%; in test [6] (setting [8]), 71% (active); in test [6] (at 50.0 µM), 47.1%.

As for `O=C(c1ccc(O)cc1)c1ccccc1O`, the growth inhibition is 6% in test [1] (setting [7]); 76% (active) in test [1] (setting [8]); 63.8% in test [1] (at 50.0 µM); -7% in test [2] (setting [7]); 23% in test [2] (setting [8]); 37.2% in test [2] (at 50.0 µM). For the same molecule, the growth inhibition was -2% in test [3] (setting [7]); 14% in test [3] (setting [8]); 44.4% in test [3] (at 50.0 µM); -1% in test [4] (setting [7]); 3% in test [4] (setting [8]); -7.55% in test [4] (at 50.0 µM). Also, the growth inhibition in test [5] (setting [7]) was 45%; in test [5] (setting [8]), 41%; in test [5] (at 50.0 µM) it was 17.9%; in test [6] (setting [7]), -2%; in test [6] (setting [8]) it was 23%; in test [6] (at 50.0 µM) it was 51.6%.

In the case of `CCCCCCCCCCCCCC(N)c1ccc(C)cc1` (configuration not stated), the growth inhibition is 60% in test [1] (setting [7]); 97% (active) in test [1] (setting [8]); 99% (active) in test [1] (at 50.0 µM); 0% in test [2] (setting [7]); 98% (active) in test [2] (setting [8]); 99.2% (active) in test [2] (at 50.0 µM). The growth inhibition in test [3] (setting [7]) was 99% (active); in test [3] (setting [8]), 98% (active); in test [3] (at 50.0 µM), 99.5% (active); in test [4] (setting [7]), 3%; in test [4] (setting [8]) it was 97% (active); in test [4] (at 50.0 µM) it was 97.7% (active). Besides, the growth inhibition in test [5] (setting [7]) was 13%; in test [5] (setting [8]) it was 97% (active); in test [5] (at 50.0 µM), 98.5% (active); in test [6] (setting [7]) it was 33%; in test [6] (setting [8]) it was 97% (active); in test [6] (at 50.0 µM) it was 98.3% (active).

Consider `COc1cccc(NC(=S)NC(Cc2ccccc2)c2ccccc2)c1` (configuration not stated), for which the growth inhibition in test [1] (setting [7]) is -7%; in test [1] (setting [8]), 88% (active); in test [1] (at 50.0 µM), 80.2% (active); in test [2] (setting [7]), -10%; in test [2] (setting [8]), 88% (active); in test [2] (at 50.0 µM), 74.1% (active). Besides, the growth inhibition in test [3] (setting [7]) was -7%; in test [3] (setting [8]), 90% (active); in test [3] (at 50.0 µM), 83.9% (active); in test [4] (setting [7]), 19%; in test [4] (setting [8]) it was 88% (active); in test [4] (at 50.0 µM) it was 70% (active). Also, the growth inhibition in test [5] (setting [7]) was -2%; in test [5] (setting [8]) it was 90% (active); in test [5] (at 50.0 µM), 77.2% (active); in test [6] (setting [7]), -7%; in test [6] (setting [8]), 88% (active); in test [6] (at 50.0 µM), 72.4% (active).

With `CCOCCC(=O)N1c2ccccc2CC1c1c[nH]c2ccccc12` (configuration not stated), the growth inhibition is -6% in test [1] (setting [7]); 36% in test [1] (setting [8]); 74.3% (active) in test [1] (at 50.0 µM); -9% in test [2] (setting [7]); 32% in test [2] (setting [8]); 4.65% in test [2] (at 50.0 µM). The growth inhibition in test [3] (setting [7]) is -8%; in test [3] (setting [8]), 59%; in test [3] (at 50.0 µM), 51.6%; in test [4] (setting [7]), -57%; in test [4] (setting [8]), 36%; in test [4] (at 50.0 µM) it was 8.45%. In addition, the growth inhibition in test [5] (setting [7]) is -8%; in test [5] (setting [8]), 48%; in test [5] (at 50.0 µM) it was 0.45%; in test [6] (setting [7]) it was -4%; in test [6] (setting [8]), 34%; in test [6] (at 50.0 µM), 67.1%.

As to `O=C(/C=C\c1ccc([N+](=O)[O-])o1)/C=C/c1ccc([N+](=O)[O-])o1`, the growth inhibition in test [1] (setting [7]) was 36%; in test [1] (setting [8]), 96% (active); in test [1] (at 50.0 µM), 96.8% (active); in test [2] (setting [7]) it was 33%; in test [2] (setting [8]) it was 98% (active); in test [2] (at 50.0 µM), 97.1% (active). For the same molecule, the growth inhibition in test [3] (setting [7]) was 52%; in test [3] (setting [8]), 98% (active); in test [3] (at 50.0 µM), 95% (active); in test [4] (setting [7]), 28%; in test [4] (setting [8]) it was 97% (active); in test [4] (at 50.0 µM), 92.7% (active). In addition, the growth inhibition was 38% in test [5] (setting [7]); 97% (active) in test [5] (setting [8]); 94.9% (active) in test [5] (at 50.0 µM); 91% (active) in test [6] (setting [7]); 96% (active) in test [6] (setting [8]); 98.2% (active) in test [6] (at 50.0 µM).
